These results are taken from PubChem BioAssay (NCATS).

Structures are written as SMILES. “And” between values parts separate entries of the source, which are not always exact repeats. Equal values may be shown once. Results filed as inconclusive are left out. Unmarked numbers belong to inactive results. The source made the active and inactive calls. Calls follow the shape of the dose curve; as a rule, active = well fitted inhibition curve with a large enough effect; inconclusive = small, poorly fitted or top-dose-only effect; inactive = flat fitted curve, though single readings scatter.

The test system of one assay is P94_40. Put plainly: qHTS profiling for inhibitors of Plasmodium falciparum proliferation (AID 504749).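 Also: 0% = DMSO vehicle and full inhibition = artemisinin control.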 The conditions noted are these: P. falciparum in erythrocytes, SYBR Green DNA, 72 h; series mostly up to 28.7 µM. In a few lines:
(§1)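 In a 72 h erythrocytic culture (37 C, humidified, 5% CO2) at 2.5% hematocrit and 0.3% starting parasitemia, compounds were tested; SYBR Green I in detergent lysis buffer stained parasite DNA overnight.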
For orientation: qHTS replaces the single test concentration by a dilution series.

For the next assay, the system named is PAD. The description is as above. The conditions noted are these: P. falciparum in erythrocytes, SYBR Green DNA, 72 h; series mostly up to 28.7 µM. A digest of the protocol:
as §1

A further assay relates to PC15. Described as above. The conditions noted are these: P. falciparum in erythrocytes, SYBR Green DNA, 72 h; series mostly up to 28.7 µM. A digest of the protocol: as §1
A further assay concerns PC26. The description is as above. The conditions noted are these: P. falciparum in erythrocytes, SYBR Green DNA, 72 h; series mostly up to 28.7 µM. A digest of the protocol:
as §1

The test system of a further assay is PC49. The description is as above. The conditions noted are these: P. falciparum in erythrocytes, SYBR Green DNA, 72 h; series mostly up to 28.7 µM. A digest of the protocol:
as §1

For another assay, the system named is SC27B. The assay is described as above. The conditions noted are these: P. falciparum in erythrocytes, SYBR Green DNA, 72 h; series mostly up to 28.7 µM. A digest of the protocol:
as §1

In the next assay the test system is TAB113. The assay is described as above. The conditions noted are these: P. falciparum in erythrocytes, SYBR Green DNA, 72 h; series mostly up to 28.7 µM. In a few lines: as §1
Another assay has as its system W2. The assay is described as above. The conditions noted are these: P. falciparum in erythrocytes, SYBR Green DNA, 72 h; series mostly up to 28.7 µM. A digest of the protocol:
as §1

Assay [1] deals with CRL-7250. Put plainly: Cytotoxic Profiling of Annotated Libraries Using Quantitative High-Throughput Screening (AID 1296008). Also: potency is read from the fitted curve at half-maximal effect. As to max response: % is scaled to controls: 0 for no effect and ±100 for the full control effect. The conditions noted are these: Five cell lines viability, CellTiter-Glo ATP luminescence, 48-72 h; max response: active compounds read low. A digest of the protocol: (§2)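 Cytotoxicity was measured as CellTiter-Glo ATP luminescence, read after 10 min at room temperature. Compound treatment of the cells lasted 48 or 72 hr at 37 degrees Celsius in a qHTS format.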

The test system of assay [2] is HaCat. The assay is described as above. The conditions noted are these: Five cell lines viability, CellTiter-Glo ATP luminescence, 48-72 h; max response: active compounds read low. In a few lines:
as §2
(ATP-based viability assays read luminescence as a measure of living cells.)

Another assay relates to KB-3-1. The assay is described as above. The conditions noted are these: Five cell lines viability, CellTiter-Glo ATP luminescence, 48-72 h; max response: active compounds read low. In a few lines: as §2
In another assay the test system is NIH3T3. Described as above. The conditions noted are these: Five cell lines viability, CellTiter-Glo ATP luminescence, 48-72 h; max response: active compounds read low. In a few lines:
as §2

In assay [3] the test system is HACAT. Put plainly: qHTS assay to identify novel small-molecules to repurpose for Merkel cell carcinoma treatment (AID 1296009). Also: potency is read from the fitted curve at half-maximal effect. The conditions noted are these: MCC and control cell lines, CellTiter-Glo viability, 72 h; at 44.8 µM (top of the series) unless noted. In a few lines:
(§3)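 Cell viability measured by CellTiter-Glo following 72 hr compound treatment at 37 degree celsius, with NPC and MIPE libraries tested in 8- and 11-point concentration series.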

Another assay has as its system HEK293T. Described as above. The conditions noted are these: MCC and control cell lines, CellTiter-Glo viability, 72 h; at 44.8 µM (top of the series) unless noted. A digest of the protocol:
as §3

Another assay deals with MCC-13. The description is as above. The conditions noted are these: MCC and control cell lines, CellTiter-Glo viability, 72 h; series mostly up to 46 µM. A digest of the protocol: as §3
In assay [4] the test system is CRL-7250. The description is as above. The conditions noted are these: MCC and control cell lines, CellTiter-Glo viability, 72 h; at 44.8 µM (top of the series) unless noted. In a few lines:
as §3

The test system of a further assay is HEK293. Put plainly: Cytotoxic Profiling of Annotated Libraries Using Quantitative High-Throughput Screening (AID 1296008). Also: potency is read from the fitted curve at half-maximal effect. As to max response: % is scaled to controls: 0 for no effect and ±100 for the full control effect. The conditions noted are these: Five cell lines viability, CellTiter-Glo ATP luminescence, 48-72 h; max response: active compounds read low. In a few lines: as §2
Also: nearly all actives have a fitted effect of over 60% in size.

In the case of `CC[N+]1(CCOC(=O)C(O)(c2ccccc2)c2ccccc2)CCCCC1`, the Potency result with P94_40, with PAD, in the assay with PC15, in the assay on PC26, in the assay with PC49 and in the assay with SC27B was “inactive” each time. In addition, the Potency result with TAB113, in the assay with W2 and in the assay with MCC-13 was “inactive” in each case. In addition, the values for the max response in the assay on CRL-7250 [1] and in the assay on KB-3-1 were -4.52% and 1.27%, respectively. The call with HaCat [2], with NIH3T3, in the assay on HACAT [3] and in the assay with HEK293T was inactive.

With `CCN1C[C@]2(OC(=O)c3ccccc3NC(C)=O)CC[C@H](OC)[C@@]34[C@H]5CC6[C@@H](OC)C[C@](O)(C(C[C@@H]23)[C@@H]14)[C@@]5(O)[C@@H]6OC`, the compound was classed as inactive with CRL-7250 [1], with HaCat [2], in the assay on KB-3-1, with NIH3T3, in the assay with CRL-7250 [4] and with HACAT [3]. In addition, the Potency result in the assay with MCC-13 is “inactive”.

Take `CC[C@@]1(O)C(=O)OCc2c1cc1n(c2=O)Cc2cc3ccccc3nc2-1`: the Potency with CRL-7250 [1] was 418 nM (active); in the assay on HaCat [2], 46.9 nM (active); in the assay on KB-3-1, 469 nM (active); in the assay on NIH3T3, 148 nM (active); with MCC-13, 26.4 nM (active).

Consider `CC(C)(C)C(O)C(Oc1ccc(Cl)cc1)n1cncn1` (stereo not drawn), for which the call with CRL-7250 [1] was inactive. Further, the max response was 0.929% in the assay with HaCat [2], -16.3% in the assay on KB-3-1 and 3.17% in the assay on NIH3T3. Besides, the outcome with CRL-7250 [4] was “inactive [at 92 µM]”. The Potency entry in the assay with MCC-13 is “inactive”.

On to `CN[C@@H]1Cc2cccc3[nH]c(=O)n(c23)C1`, for which the max response with CRL-7250 [1] is -16.3%; with HEK293, -16.4%; in the assay with KB-3-1, 9.87%; in the assay on NIH3T3, 3.1%. In addition, the Potency result in the assay with MCC-13 is “inactive”.

With `Cc1c(N)nc([C@H](CC(N)=O)NC[C@@H](N)C(N)=O)nc1C(=O)N[C@H](C(=O)N[C@@H](C)[C@H](O)[C@@H](C)C(=O)N[C@@H](C(=O)NCCc1nc(-c2nc(C(=O)NCCC[S+](C)C)cs2)cs1)[C@@H](C)O)C(O[C@H]1O[C@H](CO)[C@H](O)[C@@H](O)[C@@H]1O[C@H]1O[C@H](CO)[C@@H](O)[C@H](OC(N)=O)[C@H]1O)c1cnc[nH]1` (stereo partly drawn), the Potency in the assay on CRL-7250 [1] is 10500 nM (active); in the assay with HEK293 it was 526 nM (active); with NIH3T3, 1180 nM (active).

As to `CC(C)(O)C=CC(=O)[C@](C)(O)[C@H]1[C@H](O)C[C@]2(C)[C@@H]3CC=C4[C@@H](C=C(O)C(=O)C4(C)C)[C@]3(C)C(=O)C[C@@]12C`, the Potency is 418 nM (active) with CRL-7250 [1]; 1870 nM (active) with HEK293; 132 nM (active) in the assay on KB-3-1; 2960 nM (active) with NIH3T3; 264 nM (active) in the assay on MCC-13.

As for `CCOP(=O)(NC(C)C)Oc1ccc(SC)c(C)c1` (stereo not drawn), the values for the max response in the assay on CRL-7250 [1], in the assay with KB-3-1 and with NIH3T3 were -0.0778%, -7.33% and -4.93%, respectively. For the same compound, the compound was classed as inactive in the assay on HaCat [2]. Further, the outcome with HACAT [3] was “inactive [at 92 µM]”. Besides, the Potency result with MCC-13 is “inactive”.

For the compound `CCN1CCN(C(=O)Cc2ccc(Nc3ncc(F)c(Nc4ccc(C(=O)Nc5ccccc5Cl)cc4)n3)cc2)CC1`, the Potency is 26.4 µM (active) and 16.4 µM (active) in the assay with CRL-7250 [1]; 8200 nM (active) in the assay with HaCat [2]; 1840 nM (active) with KB-3-1; 20600 nM (active) with NIH3T3.

As to `Nc1ccc(Sc2ccc(N)cc2)cc1`, the max response with CRL-7250 [1] was -36.8%; in the assay with HEK293 it was -4.95%; with KB-3-1, -8.88%; with NIH3T3, -12.3%. Further, the Potency entry in the assay on MCC-13 is “inactive”.

With `C[C@]12CC[C@H]3[C@@H](CCC4=CC(=O)CC[C@@]43C)[C@H]1CC[C@H]2OC(=O)CCC1CCCC1`, the max response in the assay with CRL-7250 [1] is 2.84%; in the assay on HaCat [2], 4.09%; in the assay on KB-3-1 it was 9.03%; in the assay on NIH3T3 it was 3.21%. In addition, the outcome with HEK293T was inactive. In the assay on MCC-13, the Potency entry was “inactive”.

Regarding `CN1CCN(c2ccc([N+](=O)[O-])c3no[n+]([O-])c23)CC1`, the max response in the assay on CRL-7250 [1] is 3.76% and -14.8%; in the assay with HaCat [2] it was 4.94% and 1.91%; in the assay with NIH3T3, 0.637%. The compound was classed as inactive in the assay with KB-3-1 and with NIH3T3. The Potency entry in the assay on MCC-13 is “inactive”.
